# Measured values taken from publication PMC8384837, “Expanding the binding specificity for RNA recognition by a PUF domain”.
# Tests used:
# Assay in all cases: yeast three-hybrid, YBZ-1, SC-Leu-His + 0.5 mM 3-AT, 4 days
# Conditions in all cases: tags: N-Gal4 AD-HA kept; label: inside an RPR1-promoter hybrid RNA with tandem MS2 sites; ssRNA
# PUM1 PUF domain R6-VYE = molecular target: T1, PUM1 PUF domain R6-VYE (Homo sapiens, UniProt Q14671 828-1176, N1043V;Q1047E)
# T1 sequence: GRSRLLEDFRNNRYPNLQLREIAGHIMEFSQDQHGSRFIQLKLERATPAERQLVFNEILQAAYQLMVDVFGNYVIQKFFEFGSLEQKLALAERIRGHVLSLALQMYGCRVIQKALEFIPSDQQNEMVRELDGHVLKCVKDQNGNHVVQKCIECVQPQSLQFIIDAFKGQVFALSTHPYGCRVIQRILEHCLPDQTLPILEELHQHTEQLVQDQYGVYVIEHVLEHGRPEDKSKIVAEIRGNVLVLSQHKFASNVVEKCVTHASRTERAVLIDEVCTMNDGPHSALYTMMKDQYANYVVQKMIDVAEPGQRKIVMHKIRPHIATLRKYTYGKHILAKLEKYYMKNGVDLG
# Outline: (§1)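 Matching RNA elements and Pumilio-1 PUF domain libraries, randomized at the three base-contacting residues of every repeat, were co-expressed from a centromeric plasmid in strain YBZ-1 (LexA–MS2 coat fusion, HIS3 reporter). The repeat regions were PCR-amplified and Illumina-sequenced from cells grown four days on SC-Leu (input) or SC-Leu-His + 0.5 mM 3-AT (selection). The interaction score is the log change in variant frequency from input to selection. It is computed in log2, with a pseudocount of 1 for absent variants.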
# PUM1 PUF domain R8-RHL = PUM1 PUF domain R8-RHL (Homo sapiens, UniProt Q14671 828-1176, N1122R;Y1123H;Q1126L)
# Outline: as §1
# PUM1 PUF domain R8-PWL = PUM1 PUF domain R8-PWL (Homo sapiens, UniProt Q14671 828-1176, N1122P;Y1123W;Q1126L)
# Outline: as §1
# PUM1 PUF domain R5-KRC = PUM1 PUF domain R5-KRC (Homo sapiens, UniProt Q14671 828-1176, C1007K;Q1011C)
# Sequence of PUM1 PUF domain R5-KRC (Q14671 828-1176 C1007K/Q1011C): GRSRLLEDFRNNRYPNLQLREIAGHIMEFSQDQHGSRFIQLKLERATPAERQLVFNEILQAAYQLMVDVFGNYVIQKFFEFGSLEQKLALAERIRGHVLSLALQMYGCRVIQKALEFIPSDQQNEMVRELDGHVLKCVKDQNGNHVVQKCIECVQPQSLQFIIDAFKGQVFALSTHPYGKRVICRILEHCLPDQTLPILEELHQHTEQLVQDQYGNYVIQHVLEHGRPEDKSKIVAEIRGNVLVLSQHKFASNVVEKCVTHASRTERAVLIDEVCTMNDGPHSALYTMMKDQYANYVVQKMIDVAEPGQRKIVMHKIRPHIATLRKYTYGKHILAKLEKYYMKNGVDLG
# Outline: as §1
# PUM1 PUF domain R4-GNG = PUM1 PUF domain R4-GNG (Homo sapiens, UniProt Q14671 828-1176, N971G;H972N;Q975G)
# Sequence of PUM1 PUF domain R4-GNG (Q14671 828-1176 N971G/H972N/Q975G): as the sequence (Q14671 828-1176 C1007K/Q1011C) above, with N144G, H145N, Q148G, K180C, C184Q counted along it
# Outline: as §1
# PUM1 PUF domain R3-DHR = PUM1 PUF domain R3-DHR (Homo sapiens, UniProt Q14671 828-1176, C935D;R936H;Q939R)
# Outline: as §1
# PUM1 PUF domain R3-SRH = PUM1 PUF domain R3-SRH (Homo sapiens, UniProt Q14671 828-1176, C935S;Q939H)
# Outline: as §1
# PUM1 PUF domain R1-KSA = PUM1 PUF domain R1-KSA (Homo sapiens, UniProt Q14671 828-1176, S863K;R864S;Q867A)
# Outline: as §1
# PUM1 PUF domain R5-HRS = PUM1 PUF domain R5-HRS (Homo sapiens, UniProt Q14671 828-1176, C1007H;Q1011S)
# Sequence of PUM1 PUF domain R5-HRS (Q14671 828-1176 C1007H/Q1011S): as the sequence (Q14671 828-1176 C1007K/Q1011C) above, with K180H, C184S counted along it
# Outline: as §1
# PUM1 PUF domain R7-LYG = PUM1 PUF domain R7-LYG (Homo sapiens, UniProt Q14671 828-1176, S1079L;N1080Y;E1083G)
# Outline: as §1
# PUM1 PUF domain R7-RSS = PUM1 PUF domain R7-RSS (Homo sapiens, UniProt Q14671 828-1176, S1079R;N1080S;E1083S)
# Outline: as §1
sequence,measurement,setting,value
GGCUAGAACUAGUGGAUCCCCCGGCGCCCGGCGGCUCGAGCCCGGGUAAGUGAAAAUAGUCUGCAUGCCGCCGGGCGCCAUGCCUGCAGGUCGACUCUAGAAAACAUG,binding signal,PUM1 PUF domain R6-VYE,7.22 log2 enrichment (interaction score)
GGCUAGAACUAGUGGAUCCCCCGGCGCCCGGCGGCUCGAGCCCGGGUAAGUGUAAAUAGUCUGCAUGCCGCCGGGCGCCAUGCCUGCAGGUCGACUCUAGAAAACAUG,binding signal,PUM1 PUF domain R8-RHL,3.23 log2 enrichment (interaction score)
same,binding signal,PUM1 PUF domain R8-PWL,2.93 log2 enrichment (interaction score)
same,binding signal,PUM1 PUF domain R5-KRC,2.12 log2 enrichment (interaction score)
same,binding signal,PUM1 PUF domain R4-GNG,1.49 log2 enrichment (interaction score)
same,binding signal,PUM1 PUF domain R3-DHR,3.23 log2 enrichment (interaction score)
same,binding signal,PUM1 PUF domain R3-SRH,4.37 log2 enrichment (interaction score)
GGCUAGAACUAGUGGAUCCCCCGGCGCCCGGCGGCUCGAGCCCGGGUAAGCGUAAAUAGUCUGCAUGCCGCCGGGCGCCAUGCCUGCAGGUCGACUCUAGAAAACAUG,binding signal,PUM1 PUF domain R8-RHL,5.48 log2 enrichment (interaction score)
same,binding signal,PUM1 PUF domain R8-PWL,3.61 log2 enrichment (interaction score)
GGCUAGAACUAGUGGAUCCCCCGGCGCCCGGCGGCUCGAGCCCGGGUAAGUGUAAAUCGUCUGCAUGCCGCCGGGCGCCAUGCCUGCAGGUCGACUCUAGAAAACAUG,binding signal,PUM1 PUF domain R1-KSA,3.27 log2 enrichment (interaction score)
GGCUAGAACUAGUGGAUCCCCCGGCGCCCGGCGGCUCGAGCCCGGGUAAGUGUUAAUAGUCUGCAUGCCGCCGGGCGCCAUGCCUGCAGGUCGACUCUAGAAAACAUG,binding signal,PUM1 PUF domain R5-KRC,3.89 log2 enrichment (interaction score)
same,binding signal,PUM1 PUF domain R5-HRS,4.01 log2 enrichment (interaction score)
GGCUAGAACUAGUGGAUCCCCCGGCGCCCGGCGGCUCGAGCCCGGGUAAGUCUAAAUAGUCUGCAUGCCGCCGGGCGCCAUGCCUGCAGGUCGACUCUAGAAAACAUG,binding signal,PUM1 PUF domain R7-LYG,2.93 log2 enrichment (interaction score)
same,binding signal,PUM1 PUF domain R7-RSS,1.34 log2 enrichment (interaction score)
